HepG2 tox-1 – HepG2 cytotoxicity, counter-screen for TGF-b inhibitors; HepG2 CAGA-GFP viability, ATP luminescence, 18 h; Potency, µM (series often up to 46.1 µM), hits mostly cytotoxic; 410,000 tested, 0.76% active; AID 588856
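HepG2 CAGA-GFP cells (1000/well, DMEM with 1% FBS) received compound, then TGF-beta at 500 pg/mL final, and were incubated 18 hours at 37 degrees C. Viability was read by CellTiter-Glo luminescence. Media-only wells were set as complete cell-killing and DMSO as no toxicity.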
ATXN viability – cell viability loss in ATXN counter-screen; S2 cells (HEK-293 line with an ATXN2-luciferase reporter) viability, CellTiter-Fluor protease fluorescence, 24 h; Potency, µM (doses to about 56.7 µM), hits mostly cytotoxic; 400,000 tested, 0.49% active; further: nearly all actives have a fitted effect of over 40% in size
RORgamma inh – blocks mouse ROR gamma transcriptional activity; Drosophila S2 Gal4-RORgamma UAS-luciferase reporter, 20 h; Potency, µM (doses to about 53.6 µM), most hits filed as inhibitors; 310,000 tested, 5.4% active; P51450; further: nearly all actives have a fitted effect of over 60% in size
Target sequence (P51450 whole entry, looked up, the tested form may be a part): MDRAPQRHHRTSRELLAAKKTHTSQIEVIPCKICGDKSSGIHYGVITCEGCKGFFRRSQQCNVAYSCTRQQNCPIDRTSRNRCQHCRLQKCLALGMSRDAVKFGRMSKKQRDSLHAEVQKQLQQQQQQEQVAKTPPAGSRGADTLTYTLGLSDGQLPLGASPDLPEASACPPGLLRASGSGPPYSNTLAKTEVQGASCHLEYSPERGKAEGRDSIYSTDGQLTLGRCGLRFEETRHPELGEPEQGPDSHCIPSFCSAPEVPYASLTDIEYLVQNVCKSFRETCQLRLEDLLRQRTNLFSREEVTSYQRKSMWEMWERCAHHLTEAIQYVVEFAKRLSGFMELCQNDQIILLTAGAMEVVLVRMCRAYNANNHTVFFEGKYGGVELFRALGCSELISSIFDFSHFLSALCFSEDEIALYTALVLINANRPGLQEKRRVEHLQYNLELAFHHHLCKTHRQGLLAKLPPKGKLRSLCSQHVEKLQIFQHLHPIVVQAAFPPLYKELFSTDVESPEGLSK
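Stably transfected Drosophila Schneider cells are the test system, with ROR gamma fused to Gal4 and luciferase under UAS control; luminescence is read after 20 hr of 700 uM copper sulfate induction at ambient temperature.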
VP16 counter – Gal4-VP16 reporter inhibition counter-screen | Drosophila S2 Gal4-VP16 UAS-luciferase, luminescence, 20 h | Potency, µM (top dose mostly 53.6 µM), actives largely listed as inhibitors | 310,000 tested, 3.5% active | AID 2546;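 further: Gal4-VP16 expression switched on by copper sulfate through the metallothionein promoter; nearly all actives have a fitted effect of over 50% in size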
ATXN2 expr inh – ATXN2 expression inhibition; HEK-293 ATXN2-luciferase reporter, luminescence, 24 h; Potency, µM (top dose mostly 57 µM), most hits filed as inhibitors; 360,000 tested, 0.72% active; further: nearly all actives have a fitted effect of over 55% in size
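qHTS (up to 57 uM final) was run with 24 h compound exposure of reporter cells at 37 °C. Each well was multiplexed: SteadyGlo luminescence measured ATXN2-luciferase expression after a fluorogenic Gly-Phe-AFC viability readout (25 uM final).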
TGFb SMAD3 inh – TGF-b pathway inhibition; HepG2 CAGA-GFP TGF-b/SMAD3 reporter, GFP fluorescence, 18 h; TGF-beta stimulated, 500 pg/mL final; Potency, µM (highest dose often 46.1 µM), actives largely listed as inhibitors; 410,000 tested, 1.2% active; AID 588855; further: nearly all actives have a fitted effect of over 65% in size
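HEPG2 CAGA-GFP cells (1000/well, DMEM with 1% FBS) were pre-incubated 2 h at 37 degrees C, given compound by pin tool, then stimulated with TGF-beta at 500 pg/mL final for 18 h before per-cell GFP fluorescence imaging.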
TGFb CAGA inh – confirmation of TGF-b signaling inhibitors in HepG2 reporter cells. shares compounds with TGFb SMAD3 inh. Potency, µM (doses to about 46.1 µM), hits mostly inhibitors. 1,600 tested, 63% active. HepG2 CAGA-GFP TGF-b reporter, GFP fluorescence, 18 h; cells stimulated with TGF-beta, 500 pg/mL; further: nearly all actives have a fitted effect of over 65% in size
HepG2 tox-2 – counter-screen for TGF-b inhibitors: cytotoxicity in HepG2 cells; shares compounds with TGFb SMAD3 inh; HepG2 CAGA-GFP viability, ATP luminescence, 18 h; cells stimulated with TGF-beta, 500 pg/mL; Potency, µM (top dose mostly 46.1 µM), usual class: inhibitors; 1,600 tested, 27% active; AID 720535; further: nearly all actives have a fitted effect of over 70% in size
TGFb CCL64 inh – TGF-b inhibition, CCL64 orthogonal assay | shares compounds with TGFb SMAD3 inh | CCL64 CAGA-GFP reporter, TGF-b stimulated, GFP fluorescence, 18 h | 1,600 tested, 41% active | Potency, µM (highest dose often 46.1 µM), hits mostly inhibitors; further: nearly all actives have a fitted effect of over 65% in size
COP TGFb inh – blocks TGF-b signaling in HepG2 COP reporter; shares compounds with TGFb SMAD3 inh; HepG2 COP-GFP TGF-b reporter, GFP fluorescence, 18 h; cells stimulated by added recombinant TGF-beta; Potency, µM (top dose mostly 46.1 µM), hits mostly inhibitors; 1,600 tested, 3% active; AID 720537; further: nearly all actives have a fitted effect of over 70% in size
Large screens that a line does not name were inactive (follow-up assays come after a bar, where shown); ! = not active in a repeat. The list is not random: actives were taken first. Their share in the collection is about 6.3%. The call rests on the fitted dose curve; in most records, active means well fitted curve in the direction sought with a large enough effect; inconclusive means small, poorly fitted or top-dose-only effect, or another doubt; inactive means no such curve, though single readings can be large; an effect the other way counts as inactive or inconclusive.

COc1ccccc1NC(=S)NNC(=O)c1ccncc1	none
Cc1ccc(Nc2nc(-c3cccnc3)nc3ccccc23)cc1	HepG2 tox-1 20µM, ATXN viability inconclusive, ATXN2 expr inh inconclusive, TGFb SMAD3 inh inconclusive | TGFb CAGA inh inconclusive | HepG2 tox-2 inconclusive | TGFb CCL64 inh inconclusive | COP TGFb inh inactive
CN(C)CCCN(C(=O)CCOc1ccccc1)c1nc2ccc(F)cc2s1	ATXN viability inconclusive, RORgamma inh 10µM, VP16 counter 7.9µM, TGFb SMAD3 inh 3.5µM (no result: ATXN2 expr inh) | TGFb CAGA inh 15µM | HepG2 tox-2 inconclusive | TGFb CCL64 inh 8.2µM | COP TGFb inh inconclusive
O=C(N/N=C/c1cc(Cl)ccc1O)c1ccccc1Br	RORgamma inh 0.71µM, VP16 counter 1.3µM, ATXN2 expr inh 3.2µM, TGFb SMAD3 inh inconclusive | TGFb CAGA inh inconclusive | HepG2 tox-2 inconclusive | TGFb CCL64 inh inconclusive | COP TGFb inh inactive
C=CC(=O)Nc1cccc(Oc2ccnc(Nc3ccc(N4CCN(C)CC4)cc3)n2)c1	ATXN viability inconclusive, TGFb SMAD3 inh 13µM (no result: RORgamma inh, VP16 counter) | TGFb CAGA inh 15µM | HepG2 tox-2 23µM | TGFb CCL64 inh 12µM | COP TGFb inh inactive
Cc1cccc(C)c1-n1nnnc1C(c1cccs1)N1CCN(C/C=C/c2ccccc2)CC1 (configuration not stated)	TGFb SMAD3 inh inconclusive (no result: RORgamma inh, VP16 counter) | TGFb CAGA inh inconclusive | HepG2 tox-2 inactive | TGFb CCL64 inh 20.6µM | COP TGFb inh inactive
O=C(C1=C[C@@H](C2CCCCC2)C[C@@H](OCc2ccc(CO)cc2)O1)N1CCN(Cc2ccc3c(c2)OCO3)CC1	ATXN viability inconclusive, ATXN2 expr inh inconclusive, TGFb SMAD3 inh 11.2µM | TGFb CAGA inh 20.6µM | HepG2 tox-2 inactive | TGFb CCL64 inh inconclusive | COP TGFb inh inactive
COc1ccc(Nc2nc(-c3ccccc3)nc3ccccc23)cc1	ATXN viability inconclusive, TGFb SMAD3 inh inconclusive | TGFb CAGA inh inconclusive | HepG2 tox-2 inactive | TGFb CCL64 inh inconclusive | COP TGFb inh inactive
COc1ccc(CNC(=O)c2nc(S(=O)(=O)Cc3ccccc3)ncc2Cl)cc1	HepG2 tox-1 13µM, ATXN viability 18µM, RORgamma inh 5.6µM, VP16 counter 3.5µM, TGFb SMAD3 inh 6.3µM (no result: ATXN2 expr inh) | TGFb CAGA inh 3.7µM | HepG2 tox-2 16µM | TGFb CCL64 inh 2.3µM | COP TGFb inh inconclusive
O=[N+]([O-])c1ccc(/C=N/Nc2nc(N3CCCCC3)nc(N3CCCCC3)n2)o1	ATXN viability inconclusive
CCC(=O)Nc1ccc(Cl)c(NC(=S)NC(=O)c2ccco2)c1	VP16 counter inconclusive
Cc1ccc(C)c(NC(=O)CSc2nccn2-c2cccc(C)c2C)c1	TGFb SMAD3 inh inconclusive (no result: RORgamma inh, VP16 counter)
CCCCc1ccc(NC(=O)CN(C)CC(=O)Nc2ccccc2Cl)cc1	TGFb SMAD3 inh 22µM | TGFb CAGA inh inconclusive | HepG2 tox-2 inactive | TGFb CCL64 inh inconclusive | COP TGFb inh inactive
CCN(CC)CCNC(=O)c1ccc(NC(=O)c2cccc(S(=O)(=O)N3CCc4ccccc43)c2)cc1	TGFb SMAD3 inh inconclusive (no result: RORgamma inh, VP16 counter)
O=C(/C=C/Nc1ccc(F)c(Cl)c1)c1ccccc1	none (no result: ATXN2 expr inh)
CCOC(=O)c1cccc(NC(=O)N2CCC(CN3CCCCCC3)CC2)c1	none (no result: ATXN viability, RORgamma inh, VP16 counter, ATXN2 expr inh)
COc1ccc(/C=C/C(=O)c2cc(F)ccc2OC(=O)c2ccccc2)cc1OC	ATXN viability inconclusive, TGFb SMAD3 inh 8.91µM (no result: RORgamma inh, VP16 counter) | TGFb CAGA inh inconclusive | HepG2 tox-2 inactive | TGFb CCL64 inh inconclusive | COP TGFb inh inactive
Cc1sc2ncnc(N3CCC(C(=O)Nc4nc(-c5cccs5)cs4)CC3)c2c1C	ATXN viability inconclusive, TGFb SMAD3 inh inconclusive (no result: RORgamma inh, VP16 counter) | TGFb CAGA inh 7.3µM | HepG2 tox-2 inconclusive | TGFb CCL64 inh inconclusive | COP TGFb inh inactive
CCOc1ccc(NS(=O)(=O)c2ccc3c(c2)CCCN3C(=O)C2CCC2)cc1	ATXN viability inconclusive, TGFb SMAD3 inh inconclusive (no result: RORgamma inh, VP16 counter)
O=C(NCc1ccc2c(c1)OCO2)c1nc(S(=O)(=O)Cc2ccccc2)ncc1Cl	ATXN viability inconclusive, RORgamma inh inconclusive, VP16 counter inconclusive, ATXN2 expr inh inconclusive, TGFb SMAD3 inh 10µM | TGFb CAGA inh 2.3µM | HepG2 tox-2 3.7µM | TGFb CCL64 inh 2.6µM | COP TGFb inh 23µM
COc1ccccc1CNc1nc2cc(-c3ccsc3)sc2c(=O)n1C	TGFb SMAD3 inh inconclusive (no result: RORgamma inh, VP16 counter)
COc1ccccc1-c1csc(C(C)(NC(C)=O)c2ccccc2)n1 (configuration not stated)	none (no result: RORgamma inh, VP16 counter)
Cc1ccc(CS(=O)(=O)c2ncc(Cl)c(C(=O)Nc3ccc(OC(F)F)cc3)n2)cc1	HepG2 tox-1 18µM, ATXN viability inconclusive, VP16 counter inconclusive, ATXN2 expr inh inconclusive, TGFb SMAD3 inh 10µM | TGFb CAGA inh 8.2µM | HepG2 tox-2 16µM | TGFb CCL64 inh 3.3µM | COP TGFb inh inconclusive
CCC(=O)Nc1cccc(C(=O)/C=C/c2cc(Br)ccc2OC)c1	HepG2 tox-1 11.2µM, ATXN viability 17.8µM, RORgamma inh 11.2µM, VP16 counter inconclusive, ATXN2 expr inh 15.8µM, TGFb SMAD3 inh 3.55µM | TGFb CAGA inh 3.66µM | HepG2 tox-2 7.31µM | TGFb CCL64 inh 3.66µM | COP TGFb inh inconclusive
CN(C)c1ccc(/C=N/Nc2cccc(C(=O)O)c2)cc1	none
CC(=O)c1ccc(N2CCN(C(=O)c3cc4ccc5cccnc5c4[nH]3)CC2)cc1	TGFb SMAD3 inh inconclusive (no result: ATXN viability, RORgamma inh, VP16 counter, ATXN2 expr inh)
